Measurements reported in PubChem BioAssay (EPA / NIEHS).
Active and inactive are the calls of the source. How the source made its calls: active means hit-call score of the fitted dose curve at least 0.9, where 1 is the maximum; inconclusive means response in the unintended direction; inactive means score below 0.9.

Assay: Tanguay_ZF_120hpf_MORT_legacy: (Legacy) Oregon State University Tanguay Lab 120 Hour Post-fertilization zebrafish Assay for Mortality (AID 2283633)
Experimental: Tanguay_ZF_120hpf_legacy is a whole embryo, multiplexed endpoint assay using zebrafish larvae exposed for 120 hours post fertilization on a 96-well plate.Tanguay_ZF_120hpf_MORT_legacy is one of one assay component(s) measured or calculated from the Tanguay_ZF_120hpf_legacy assay. It is designed to make measurements of embryonic mortality as detected with brightfield microscopy of developing zebrafish embryos.Data from the assay component Tanguay_ZF_120hpf_MORT_legacy was analyzed into 1 assay endpoints. This assay endpoint, Tanguay_ZF_120hpf_MORT_legacy, was analyzed in the positive analysis fitting direction relative to DMSO as the negative control and baseline of activity. Using a type of viability reporter, gain-of-signal activity can be used to understand changes in developmentals as they relate to the whole embryo. To generalize the intended target to other relatable targets, this assay endpoint is annotated to the embryonic mortality intended target family, where the subfamily is embryonic mortality.
Zebrafish husbandry: Tropical 5D wild-type adult zebrafish were housed in at an approximate density of 1000 per 100 gallon tank at the Sinnhuber Aquatic Research Laboratory, Oregon State University, Corvallis, OR. Each tank was kept at standard laboratory conditions of 28C on a 14-h light/10-h dark photoperiod in fish water consisting of reverse osmosis water supplemented with a commercially available salt (Instant Ocean). Spawning funnels were placed into the tanks the night prior, and embryos were collected and staged. To increase bioavailability, the chorion was enzymatically removed using pronase (63.6mg/ml, >/= 3.5U/mg, Sigma-Aldrich: P5147) at 4 hours post fertilization (hpf) using a custom automated dechorionator.Chemical exposures: Six hpf dechorionated embryos were placed 1 embryo per well in a 96-well plate prefilled with 90 ul of EM using automated embryo placement systems (AEPS). Ten microliters of each row of dilution plate 2 was added to 2 exposure plates. The final DMSO concentration used was 0.64% (vol/vol). Thirty-two embryos were also exposed to 5uM trimethyltin chloride (positive control). Plates were sealed to prevent evaporation and foil covered to reduce light exposure and kept in a 28C incubator. Embryos were statically exposed until 120 hpf. At 24 hpf, embryos were assessed for photomotor response using a custom photomotor response analysis tool (PRAT) and for developmental toxicity endpoints (MO24: mortality at 24 hpf, DP: developmental progression, SM: spontaneous movement, and NC: notochord distortion). At 120 hpf, locomotor activity was measured using Viewpoint Zebralab and assessed for 18 endpoints. Zebrafish acquisition and analysis program (ZAAP), a custom program designed to inventory, acquire, and manage zebrafish data, was used to collect developmental endpoints as either present or absent (i.e., binary responses were recorded). If mortality occurred for an embryo (at either 24 or 120 hpf), the non-mortality endpoints were not measured.

SMILES	outcome	AC50
O=P(OCCCl)(OCCCl)OCCCl	inactive	–
CC(C)(OOC(C)(C)c1ccccc1)c1ccccc1	inactive	–
CCCCC(CC)COC(=O)c1ccc(C(=O)OCC(CC)CCCC)c(C(=O)OCC(CC)CCCC)c1 (stereo not given)	inactive	–
CCC12COCN1COC2	inactive	–
Nc1ccc(Cl)cc1N	–	25.3 µM (active)
OCCCBr	inactive	–
CCCCCCCCOC(=O)c1ccc(C(=O)OCCCCCCCC)c(C(=O)OCCCCCCCC)c1	inactive	–
Clc1ccc(C(c2ccc(Cl)cc2)C(Cl)(Cl)Cl)cc1	inactive	–
CCC[CH2][Sn]([Cl])([CH2]CCC)[CH2]CCC	–	0.282 µM (active)
C[N+](C)(C)CC1CO1 (stereo not given)	inactive	–
Cc1cccc(N)c1N	inactive	–
O=C(Nc1ccccc1)c1ccccc1I	inactive	–
CN(C)C(=O)Nc1ccc(Cl)cc1	inactive	–
CCCCOC(=O)c1ccccc1C(=O)OCc1ccccc1	inactive	–
O=C1CCCO1	inactive	–
[As]#[In]	inactive	–
OCCOCCO	inactive	–
Oc1ccccc1Cl	inactive	–
CCN(CC)CCO	inactive	–
Brc1ccc(Oc2ccccc2)cc1	inactive	–

SMILES	outcome	AC50
Nc1ccc(Oc2ccc(N)cc2)cc1	inactive	–
CCC(C)c1ccc(O)cc1 (stereo not given)	inactive	–
Cn1cc(-c2ccccc2)c(=O)c(-c2cccc(C(F)(F)F)c2)c1	inactive	–
Nc1ccc(Cc2ccc(N)cc2)cc1	inactive	–
CC(C)COC(=O)c1ccccc1C(=O)OCC(C)C	inactive	–
C1=Cc2cccc3cccc1c23	inactive	–
c1ccc(N=Nc2ccccc2)cc1	inactive	–
COc1cc(C=O)cc2c1[C@H](COC(N)=O)[C@]1(OC(C)=O)ON2C[C@H]2[C@@H]1N2C(C)=O	inactive	–
C[C@]12C=CC3=C4CCC(=O)C=C4CC[C@H]3[C@@H]1CC[C@@H]2O	inactive	–
Nc1ccc([N+](=O)[O-])cc1	inactive	–
ClC1=C(Cl)C2(Cl)C3C(Cl)C=CC3C1(Cl)C2(Cl)Cl (stereo not given)	inactive	–
CNC(=O)Oc1cccc2c1OC(C)(C)C2	inactive	–
COP(=S)(OC)SCN1C(=O)c2ccccc2C1=O	inactive	–
Clc1ccc(C(c2ccc(Cl)cc2)C(Cl)Cl)cc1	inactive	–
Nc1ccc(N=Nc2ccccc2)cc1	inactive	–
CN(C)[C@@H]1C(=O)C(C(N)=O)=C(O)[C@@]2(O)C(=O)C3=C(O)c4c(O)cccc4[C@@](C)(O)[C@H]3C[C@@H]12	inactive	–
CN(C)c1ccccc1	inactive	–
O=C(N[C@H](c1ccccc1)[C@@H]1CN2CCC1CC2)c1c(Cl)ccc(C(F)(F)F)c1Cl	–	26.7 µM (active)
CCOC(=O)[C@]1(c2ccccc2)Oc2ccccc2[C@@H]1N	inactive	–
OCCCl	inactive	–
